# Several values for one entry are separate records, joined by “and”; a condition that tells them apart may be missing. Equal values may be shown once. Hit rate of the full screen: of about 5,500 compounds, about 2,000 (36%) were called active. Inconclusive results (about 18%) are left out. Rule as the data show it: active = normalized growth mostly below about 0.91 (no sharp cut-off); inconclusive = no clear call, values can overlap the other calls; inactive = mostly above about 0.92. The list shows a part of the results.
# Assay: chemical genetic growth profiling, strain panel (AID 1159580);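 also: tested at 20 µM; growth read once vehicle control cultures reached saturation at 30 °C; 1 = growth at the plate median or of vehicle wells; lower values mean less growth of the strain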
# Settings: S. cerevisiae deletion strains, growth OD
smiles,measurement,setting,value
CC(C)=CCCC1(C)C=Cc2c(O)c3c(c(CC=C(C)C)c2O1)OC12C(=CC4CC1C(C)(C)OC2(C/C=C(/C)C(=O)O)C4=O)C3=O (configuration not stated),normalized growth,"locus YAL013W, strain DEP1, stronger effect = lower value",0.887 (active)
same,normalized growth,"locus YAL021C, strain ccr4, stronger effect = lower value",0.954 (inactive)
same,normalized growth,"locus YAL026C, strain drs2, stronger effect = lower value",0.895 (active)
same,normalized growth,"locus YAL030W, strain snc1, stronger effect = lower value",0.925 (active)
same,normalized growth,"locus YBL061C, strain skt5, stronger effect = lower value",0.87 (active)
same,normalized growth,"locus YBR009C, strain hhf1, stronger effect = lower value",0.803 (active)
same,normalized growth,"locus YBR021W, strain FUR4, stronger effect = lower value",0.99 (inactive)
same,normalized growth,"locus YBR023C, strain chs3, stronger effect = lower value",0.84 (active)
same,normalized growth,"locus YBR171W, strain sec66, stronger effect = lower value",0.979 (inactive)
same,normalized growth,"locus YBR229C, strain ROT2, stronger effect = lower value",0.988 (inactive)
same,normalized growth,"locus YBR231C, strain swc5, stronger effect = lower value",0.559 (active)
same,normalized growth,"locus YBR279W, strain paf1, stronger effect = lower value",0.815 (active)
same,normalized growth,"locus YCL011C, strain gbp2, stronger effect = lower value",0.835 (active)
same,normalized growth,"locus YCL016C, strain dcc1, stronger effect = lower value",0.853 (active)
same,normalized growth,"locus YCL029C, strain bik1, stronger effect = lower value",0.987 (inactive)
same,normalized growth,"locus YCL061C, strain MRC1, stronger effect = lower value",0.907 (active)
same,normalized growth,"locus YCL069W, strain vba3, stronger effect = lower value",0.945 (inactive)
same,normalized growth,"locus YCR088W, strain abp1, stronger effect = lower value",0.943 (inactive)
same,normalized growth,"locus YDL005C, strain med2, stronger effect = lower value",0.959 (inactive)
same,normalized growth,"locus YDL035C, strain GPR1, stronger effect = lower value",0.736 (active)
same,normalized growth,"locus YDL040C, strain nat1, stronger effect = lower value",0.959 (inactive)
same,normalized growth,"locus YDL074C, strain BRE1, stronger effect = lower value",0.691 (active)
same,normalized growth,"locus YDL101C, strain DUN1, stronger effect = lower value",0.894 (inactive)
same,normalized growth,"locus YDL185W, strain tfp1, stronger effect = lower value",0.986 (inactive)
same,normalized growth,"locus YDL192W, strain arf1, stronger effect = lower value",0.901 (active)
same,normalized growth,"locus YDR001C, strain nth1, stronger effect = lower value",0.952 (inactive)
same,normalized growth,"locus YDR069C, strain doa4, stronger effect = lower value",0.821 (active)
same,normalized growth,"locus YDR101C, strain arx1, stronger effect = lower value",0.93 (inactive)
same,normalized growth,"locus YDR137W, strain rgp1, stronger effect = lower value",0.713 (active)
same,normalized growth,"locus YDR150W, strain NUM1, stronger effect = lower value",0.932 (inactive)
same,normalized growth,"locus YDR159W, strain sac3, stronger effect = lower value",0.957 (inactive)
same,normalized growth,"locus YDR162C, strain NBP2, stronger effect = lower value",0.296 (active)
same,normalized growth,"locus YDR195W, strain ref2",1.11 (inactive)
same,normalized growth,"locus YDR297W, strain sur2, stronger effect = lower value",0.889 (active)
same,normalized growth,"locus YDR318W, strain mcm21, stronger effect = lower value",0.879 (active)
same,normalized growth,"locus YDR334W, strain swr1, stronger effect = lower value",0.916 (inactive)
same,normalized growth,"locus YDR335W, strain msn5, stronger effect = lower value",0.902 (active)
same,normalized growth,"locus YDR388W, stronger effect = lower value",0.897 (active)
same,normalized growth,"locus YDR392W, strain spt3, stronger effect = lower value",0.223 (active)
same,normalized growth,"locus YDR502C, strain sam2, stronger effect = lower value",0.849 (active)
same,normalized growth,"locus YEL003W, strain gim4, stronger effect = lower value",0.863 (active)
same,normalized growth,"locus YEL037C, strain rad23, stronger effect = lower value",0.967 (inactive)
same,normalized growth,"locus YEL061C, strain CIN8 (second series), stronger effect = lower value",0.935 (inactive)
same,normalized growth,"locus YEL061C, strain CIN8, stronger effect = lower value",0.881 (active)
same,normalized growth,"locus YER015W, strain faa2, stronger effect = lower value",0.785 (active)
same,normalized growth,"locus YER016W, strain bim1, stronger effect = lower value",0.967 (inactive)
same,normalized growth,"locus YER110C, stronger effect = lower value",0.98 (inactive)
same,normalized growth,"locus YER111C, strain swi4, stronger effect = lower value",0.977 (inactive)
same,normalized growth,"locus YER155C, strain BEM2 (second series), stronger effect = lower value",0.758 (active)
same,normalized growth,"locus YER155C, strain BEM2, stronger effect = lower value",0.83 (active)
same,normalized growth,"locus YER167W, strain BCK2, stronger effect = lower value",0.874 (active)
same,normalized growth,"locus YFR010W, strain ubp6, stronger effect = lower value",0.891 (active)
same,normalized growth,"locus YGL078C, strain dbp3, stronger effect = lower value",0.965 (inactive)
same,normalized growth,"locus YGL086W, strain mad1, stronger effect = lower value",0.892 (active)
same,normalized growth,"locus YGL167C, strain pmr1, stronger effect = lower value",0.915 (inactive)
same,normalized growth,"locus YGL173C, strain kem1, stronger effect = lower value",0.82 (active)
same,normalized growth,"locus YGL227W, strain vid30, stronger effect = lower value",0.985 (inactive)
same,normalized growth,"locus YGL240W, strain doc1, stronger effect = lower value",0.966 (inactive)
same,normalized growth,"locus YGL248W, strain PDE1, stronger effect = lower value",0.791 (active)
same,normalized growth,"locus YGL253W, strain hxk2, stronger effect = lower value",0.877 (active)
same,normalized growth,"locus YGR135W, strain pre9, stronger effect = lower value",0.885 (active)
same,normalized growth,"locus YGR229C, strain SMI1, stronger effect = lower value",0.244 (active)
same,normalized growth,"locus YGR252W, strain gcn5, stronger effect = lower value",0.882 (inactive)
same,normalized growth,"locus YHR013C, strain ard1, stronger effect = lower value",0.605 (active)
same,normalized growth,"locus YHR027C, strain rpn1, stronger effect = lower value",0.894 (active)
same,normalized growth,"locus YHR030C, strain SLT2, stronger effect = lower value",0.85 (active) and 0.869 (inactive)
same,normalized growth,"locus YHR079C, strain IRE1 (second series), stronger effect = lower value",0.98 (inactive)
same,normalized growth,"locus YHR079C, strain IRE1, stronger effect = lower value",0.89 (inactive)
same,normalized growth,"locus YHR094C, strain hxt1, stronger effect = lower value",0.983 (inactive)
same,normalized growth,"locus YHR129C, strain ARP1, stronger effect = lower value",0.808 (active)
same,normalized growth,"locus YHR142W, strain chs7, stronger effect = lower value",0.818 (active)
same,normalized growth,"locus YHR200W, strain rpn10, stronger effect = lower value",0.914 (active)
same,normalized growth,"locus YIL066C, strain RNR3, stronger effect = lower value",0.606 (active)
same,normalized growth,"locus YIL073C, strain SPO22, stronger effect = lower value",0.796 (inactive)
same,normalized growth,"locus YIL125W, strain kgd1, stronger effect = lower value",0.927 (active)
same,normalized growth,"locus YIR030C, strain dcg1, stronger effect = lower value",0.967 (inactive)
same,normalized growth,"locus YJL092W, strain hpr5, stronger effect = lower value",0.946 (inactive)
same,normalized growth,"locus YJL095W, strain BCK1 (second series), stronger effect = lower value",0.871 (active)
same,normalized growth,"locus YJL095W, strain BCK1, stronger effect = lower value",0.732 (active) and 0.878 (active)
same,normalized growth,"locus YJL115W, strain asf1, stronger effect = lower value",0.951 (inactive)
same,normalized growth,"locus YJL129C, strain trk1, stronger effect = lower value",0.653 (active)
same,normalized growth,"locus YJL134W, strain LCB3, stronger effect = lower value",0.982 (inactive)
same,normalized growth,"locus YJL154C, strain vps35, stronger effect = lower value",0.983 (inactive)
same,normalized growth,"locus YJL164C, strain tpk1, stronger effect = lower value",0.758 (active)
same,normalized growth,"locus YJL166W, strain qcr8, stronger effect = lower value",0.77 (active)
same,normalized growth,"locus YJL168C, strain set2, stronger effect = lower value",0.98 (inactive)
same,normalized growth,"locus YJL187C, strain SWE1 (second series), stronger effect = lower value",0.838 (active)

# — PubChem BioAssay AID1159580 (chemical genetic matrix, 2015)
